Screening data: PubChem BioAssay, National Center for Advancing Translational Sciences (NCATS)
Rows were chosen to be rich in hits. Some 4.4% of all compounds tested hit in one or more screens of this group.
TRHR PAM: allosteric enhancers of human TRH receptor | P34981 | TRHR cells, fluo-8 calcium fluorescence, EC20 TRH enhancement | enhancement, % at 2 µM | actives 0.66% (n = 360,000); in the data active means enhancement above about 30%
Target sequence (P34981 whole entry, looked up): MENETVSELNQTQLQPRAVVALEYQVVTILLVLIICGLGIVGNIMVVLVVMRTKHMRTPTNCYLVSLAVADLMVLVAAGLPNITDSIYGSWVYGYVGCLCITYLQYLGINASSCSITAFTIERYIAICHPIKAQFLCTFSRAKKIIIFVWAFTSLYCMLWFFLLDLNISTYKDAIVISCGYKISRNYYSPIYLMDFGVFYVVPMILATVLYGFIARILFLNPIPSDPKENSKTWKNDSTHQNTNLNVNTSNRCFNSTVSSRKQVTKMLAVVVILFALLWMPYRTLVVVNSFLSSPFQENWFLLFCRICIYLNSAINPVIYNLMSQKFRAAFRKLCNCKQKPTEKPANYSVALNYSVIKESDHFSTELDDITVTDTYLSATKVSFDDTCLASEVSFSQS
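TRHR-expressing cells loaded with fluo-8 calcium dye were read kinetically (ex 480/em 530) during compound addition, then stimulated with an EC20 of TRH (10 nM final). Enhancement of the Gq-mediated intracellular calcium response was scored.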
D1 antag: human D1 dopamine receptor antagonism; P21728; HEK293 TREx D1 cells, calcium flux, dopamine EC80; hits give low values; activity change, negative = inhibition, % at 10 µM; actives 3.2% (n = 360,000); AID 504652; in the data active means activity change below about -30%
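HEK293 T-REx cells expressing inducible, force-coupled D1 receptor; no-wash Ca dye, 30–90 min RT. Cmpd → 180 s read at 1 Hz → EC80 DA → 180 s read.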
USP1-UAF1 inh: inhibitors of human USP1/UAF1 deubiquitinase. recombinant USP1/UAF1, Ub-Rhodamine cleavage fluorescence. O94782. actives 0.23% (n = 390,000). Potency, µM (top dose mostly 57.1 µM), hits mostly inhibitors. AID 743255; active means well fitted inhibition curve with a large enough effect; inconclusive means small, poorly fitted or top-dose-only effect; inactive means no such curve, though single readings can be large or run the other way; further: nearly all actives have a fitted effect of over 60% in size
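Step one: compound is pinned into 1nM USP1/UAF1 in HEPES pH 7.8 buffer with TCEP. Step two: 15 min room-temperature incubation. Step three: Ub-Rho (150nM final) starts cleavage, tracked by fluorescence over six one-minute reads.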
TRHR ag: activates the human TRH receptor. P34981. TRHR cells, calcium flux fluo-8, FDSS agonist mode. activation, % at 2 µM. actives 0.18% (n = 360,000)
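In this calcium-flux screen, cells bearing human TRHR are dye-loaded with fluo-8, baselined for 10 cycles, then exposed to library compounds; positive kinetic calcium responses during the agonist phase mark hits, with TRH as control.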
D1 ag: human D1 receptor agonism | P21728 | HEK293 T-REx D1 cells, calcium flux, agonist mode | activation, % at 2 µM | actives 1% (n = 360,000) | AID 504660
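Tetracycline-induced HEK293 TREx D1 cells, force-coupled to calcium signalling, were dye-loaded with a no-wash calcium kit. Compound was pin-added after a 10 s baseline. Fluorescence was read kinetically at 1 cycle/s for 180 s, with calcium rises flagged as agonism.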
D1 PAM: human D1 dopamine receptor positive modulation | P21728 | HEK293 TREx D1 cells, calcium flux, dopamine EC20 potentiation | potentiation, % at 10 µM | actives 0.036% (n = 360,000); in the data active means potentiation above about 30%
Numbers stand for hits; n = inactive; u = inconclusive; x = no result given; ! = a repeat was not active. Unless noted, no stated cut-off is given here; in the data, active means activation above about 30%; inactive means the rest.

SMILES	TRHR PAM	D1 antag	USP1-UAF1 inh	TRHR ag	D1 ag	D1 PAM
CCOc1ccccc1C(=O)NC1CCN(CC(=O)Nc2cc(OC)ccc2OC)CC1	n	-31	n	n	n	n
Cc1ccc(NC(=O)Cn2c(-c3nonc3N)nc3ccccc32)cc1Cl	n	n	n	n	n	n
Cc1cccc(NC(=O)c2sc3nc4c(c(-c5cccs5)c3c2N)CN(C)CC4)c1	n	-40	n	n	n	n
Cc1ccc(CNC(=O)Cn2cc(S(=O)(=O)Cc3ccccc3F)c3ccccc32)cc1	n	n	n	n	31.7	n
CCOC(=O)CN1C(=O)NC2NC(=O)NC21 (configuration not stated)	n	n	n	n	n	n
Cc1sc2ncn(CC(=O)Nc3ccc(C(C)C)cc3)c(=O)c2c1S(=O)(=O)N1CCN(c2ncccn2)CC1	n	-61	n	n	n	n
O=C(O)CCCC(=O)Nc1ccc(Cl)cc1	n	-54	n	n	n	n
COc1cccc(NC(=O)CNS(=O)(=O)c2ccc(Cl)cc2)c1	n	n	n	n	n	n
Cc1cc(C)cc(-n2ccnc2SCC(=O)Nc2ccc(C)c(Cl)c2)c1	n	-40	n	n	n	n
COc1cc(NC(=O)CCS(=O)(=O)c2ccc3c(c2)CC(=O)N3C)cc(OC)c1OC	n	-77.0	n	n	n	n
COc1ccc2oc(C(=O)OCC(=O)N3C(C)CCCC3C)c(C)c2c1 (configuration not stated)	33	n	n	n	n	n
O=C(COC(=O)c1ccc(CO)cc1)c1ccc(S(=O)(=O)N2CCCCC2)cc1	n	-32	n	n	n	n
COc1ccc(C(NC(=O)c2cccc(F)c2)c2ccccc2)cc1 (configuration not stated)	n	-31.1	n	n	n	n
Cc1ccc(-n2nc(CO)c(C(=O)NCc3cccnc3)n2)cc1C	n	n	n	n	n	n
CCCCNC(=O)CSc1nc2nc(C)c(Cc3ccccc3C)c(C)n2n1	n	n	n	n	n	n
COc1ccc(-c2cc(C)no2)cc1S(=O)(=O)NCC1CCN(Cc2cc(C)ccc2C)CC1	n	n	n	n	n	n
O=C(NCc1ccccc1)c1noc2c1CCCCC2	n	n	n	n	n	n
CC(C)(C)n1nnnc1C(c1cccnc1)N1CCN(c2ccccc2)CC1 (configuration not stated)	n	n	n	n	n	n
C=CCNC(=O)c1onc(CSc2ccccc2F)c1C(=O)O	n	n	u	n	n	n
COc1ccc(/C=C/C(=O)OCC(=O)Nc2ccc3[nH]c(=O)[nH]c3c2)cc1OC	n	-32	n	n	n	n
O=C(NC1CCCCCC1)c1cc2n(n1)C(C(F)(F)F)CC(c1ccco1)N2 (configuration not stated)	n	n	n	n	n	n
O=[N+]([O-])c1ccc(N/N=C/c2ccc[nH]2)cc1	n	-43.6	n	n	78.6	n
CCOC(=O)C(Cc1ccccc1)NS(=O)(=O)c1ccc(NC(C)=O)cc1 (configuration not stated)	n	-31	n	n	n	n
Cc1cn2c(=O)cc(COC(=O)COc3ccccc3C)nc2s1	n	-30.2	n	n	n	n
COc1ccc(/C=C/C(=O)Nc2cc(C)nn2-c2nc3ccccc3[nH]2)cc1	n	-41	n	n	n	n
SMILES	TRHR PAM	D1 antag	USP1-UAF1 inh	TRHR ag	D1 ag	D1 PAM
Cc1cccc(C)c1NC(=O)COC(=O)CNC(=O)C1CCCCC1	n	-31.4	n	n	n	n
Cc1ccc(-n2c(=O)c3c(cnn3C)n(CC(=O)Nc3cccc(C)c3)c2=O)cc1	n	n	n	n	n	n
CC(C)c1ccc(/C=C2\NC(=S)N(Cc3cccnc3)C2=O)cc1	n	-37	n	n	n	n
Cc1cc(NC(=O)COC(=O)CCS(=O)(=O)c2ccc(Cl)cc2)no1	n	n	n	n	n	n
COc1ccc(OC)c(NC(=O)C(=O)NNC(=O)C23CC4CC(CC(C4)C2)C3)c1	n	n	n	n	40	n
CCN1CCc2c(OCc3ccccc3)cccc2C1=O	n	-38.1	n	n	n	n
